Rows were chosen to be rich in hits. Some 1.9% of all compounds tested hit in one or more screens of this group.
S1P4 agonist: activates the human S1P4 receptor. O95977. activation, % at 4.98 µM. S1P4-expressing cell line, agonist reporter assay. AID 1509. 0.35% of 220,000 active; in the data active means activation above about 11%
EP2 modulator: modulates human prostaglandin E2 receptor EP2 signaling | P43116 | EP2-expressing cells, cAMP HTRF FRET, PGE2 co-stimulation | induction, % at 25 µM | 0.83% of 260,000 active;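 active means compounds whose cAMP rise, as percent of the full-agonist control response, exceeds 60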;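 further: rat C6 glioma line stably carrying human EP2 under a CMV promoter; the protocol text gives 20 µM as final concentration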
Target sequence (P43116 whole entry, looked up): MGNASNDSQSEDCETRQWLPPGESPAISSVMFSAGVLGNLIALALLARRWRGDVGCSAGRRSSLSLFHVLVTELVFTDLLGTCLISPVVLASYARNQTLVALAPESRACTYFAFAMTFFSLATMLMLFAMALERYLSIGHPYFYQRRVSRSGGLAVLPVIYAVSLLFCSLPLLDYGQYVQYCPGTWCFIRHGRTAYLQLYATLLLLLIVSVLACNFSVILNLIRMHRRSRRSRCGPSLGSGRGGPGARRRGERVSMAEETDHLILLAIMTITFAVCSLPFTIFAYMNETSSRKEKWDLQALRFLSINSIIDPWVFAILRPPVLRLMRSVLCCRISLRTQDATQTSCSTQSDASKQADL
S1P3 antag: antagonists of human S1P3 receptor | AID 485 | CHO S1P3 NFAT-BLA reporter, FRET fluorescence, antagonist mode | Q99500 | 0.27% of 170,000 active | inhibition, % at 4.98 µM;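 active means inhibition above the plate cutoff, the mean inhibition of test wells on that plate plus 3 SD, cut at about 28% in these data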;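 further: cells challenged with S1P at its EC80 of 0.8 µM; blue over green emission ratio from cleaved BLA substrate after 4 h stimulation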
PGE2 EP2 inh: blocks the human prostaglandin E2 receptor EP2. P43116. C6 glioma cells expressing human EP2, cAMP TR-FRET; cells stimulated with saturating PGE2. inhibition, % at 25 µM. 0.52% of 260,000 active;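 active means percent inhibition above 40 after rounding to a whole number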;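 further: rat C6 glioma host cells with rolipram phosphodiesterase inhibitor present; the protocol text gives 20 µM as final concentration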
S1P4 antagonist: antagonists of human S1P4 receptor. AID 1510. inhibition, % at 4.98 µM. S1P4-expressing cells, antagonist mode, reporter read-out. 0.26% of 220,000 active; in the data active means inhibition above about 29%
S1P4 antag cf: human S1P4 antagonism, confirmation. 71% of 520 active. inhibition, % at 4.98 µM. S1P4-expressing cell line, antagonist mode, reporter read-out. shares compounds with S1P4 antagonist; in the data active means inhibition above about 30%
S1P1 antagonist: counter-screen for S1P4 antagonists: antagonists of human S1P1 | shares compounds with S1P4 antagonist | cell-based S1P1 antagonist counterscreen, inhibition | inhibition, % at 4.98 µM | 37% of 520 active | AID 1564; in the data active means inhibition above about 40%;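 further: receptor stimulated with S1P near its EC80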
A number is an active result; n = inactive; x = not tested or not shown.

SMILES	S1P4 agonist	EP2 modulator	S1P3 antag	PGE2 EP2 inh	S1P4 antagonist	S1P4 antag cf	S1P1 antagonist
O=C(O)c1cnn2cc(-n3cc([N+](=O)[O-])cn3)cnc12	x	n	x	n	x	x	x
COc1cccc(C2C=C(c3cccs3)Nc3ncnn32)c1OC (centres undefined)	n	n	n	n	n	x	x
CCCS(=O)(=O)c1nnnn1-c1cccc(OC)c1	n	n	n	n	38	111	n
O=c1[nH]c(N2CCCC2)nc2c1CN(Cc1ccc(N3CCCC3)cc1)CC2	x	n	x	n	x	x	x
CSc1nc2sc(-c3ccccc3)cc2c(=O)n1N	n	n	x	x	n	x	x
O=C(NC1CCCC1)C(c1cccs1)N(CCc1ccccc1)C(=O)c1ccco1 (centres undefined)	x	n	x	n	x	x	x
O=C(Nc1cccc(S(=O)(=O)N2CCCCC2)c1)c1ccc([N+](=O)[O-])o1	n	n	n	n	54	95	n
COC(=O)c1c(C)[nH]c(C(=O)CSc2nnnn2-c2ccccc2)c1C	n	n	x	x	n	x	x
CCCCOc1ccccc1C(=O)NCCCC(=O)O	n	n	x	n	35	n	n
CCOC(=O)CSc1nnc2c3ccccc3nc(C(C)(C)C)n12	x	n	x	n	x	x	x
O=C(Nc1nnc(-c2cccs2)o1)C1CC1	n	n	n	n	31	n	n
Cc1ccccc1/C=C/c1nc2ccccc2c(=O)n1Cc1ccccc1	n	n	n	n	n	x	x
CCOc1ccc2nc(SCC(=O)Nc3cccc(OC)c3)[nH]c2c1	x	n	x	n	x	x	x
COC(=O)c1cccc(NC(=O)NC2CC3CCCC(C2)N3Cc2ccco2)c1 (centres undefined)	x	n	x	n	x	x	x
COc1ccc(-n2ncc(Cl)c(Cl)c2=O)cc1	n	n	n	n	95	118	57
Cc1ncc(-c2ccncc2)c(C2CCCN(C(=O)c3cnn(C)c3C)C2)n1 (centres undefined)	x	n	x	x	x	x	x
Cc1cccc(C)c1NC(=O)/C(=C/c1ccco1)c1ccccc1	n	n	x	n	n	x	x
CCOC(=O)c1sc(-c2ccc(C(F)(F)F)cc2)nc1O	n	n	n	n	38	34	n
Cc1cc2cc(CN(CCCO)C(=S)NCCCN3CCOCC3)c(=O)[nH]c2cc1C	x	n	x	n	x	x	x
Cc1ccc(NC(=O)c2ccc([N+](=O)[O-])o2)cc1S(=O)(=O)N1CCOCC1	n	n	n	n	68	88	42
CC1=C(C(=O)Nc2ccc([N+](=O)[O-])cc2)C(c2cccc(C(F)(F)F)c2)NC(=S)N1c1ccccc1 (centres undefined)	n	n	x	n	31	33	n
Cc1ccc(C)n1-c1ccc(C(=O)N2CCC(C(N)=O)CC2)cc1	n	n	n	n	44	n	n
Cc1nc2sc3c(c2c2nnc(SCC(=O)Nc4ccc5c(c4)OCO5)n12)CCCC3	x	n	x	n	x	x	x
CC(C)(C)c1ccc(C(O)CCCN2CCC(C(O)(c3ccccc3)c3ccccc3)CC2)cc1 (centres undefined)	n	n	n	n	33	n	n
Cc1nn(-c2ccccc2)c2c1C(c1ccc(O)c(O)c1)N1C(=N2)C(Nc2ccccc2)=Nc2ccccc21 (centres undefined)	n	n	x	n	51	70	65
O=C1C(Nc2ccc(O)cc2)=C/C(=N/S(=O)(=O)c2cccs2)c2ccccc21	n	n	n	n	86	109	94
Cc1ccc(C)c(N(C(=O)Cn2nnc3ccccc32)C(C(=O)NCc2ccco2)c2ccncc2)c1 (centres undefined)	n	n	n	n	34	n	n
